Experimental data reported in PubChem BioAssay (EPA / NIEHS).
Activity calls are given as the source filed them. The calls were made as follows: active = hit-call score of the fitted dose curve at least 0.9, where 1 is the maximum; inactive = score below 0.9.

Legend:
Details in all cases: mRNA level, 48 h; actives raise or lower the signal
[1] = read-out: JUN Transcription Factor, JUN (gene 3725); assay: LTEA_HepaRG_JUN: Life Technologies and Expression Analysis (LTEA) Assay for JUN Transcription Factor using HepaRG (AID 2283513)
Method in brief: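 Cells plated 48 h, medium switched to serum-free induction medium, then dosed 48 h (100 uM top, half-log dilutions, 0.5% DMSO). RNA isolated; JUN measured by qRT-PCR against three housekeeping genes; gain or loss fitted relative to DMSO.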

[2] = read-out: Lipase C (LIPC), LIPC (gene 3990); assay: LTEA_HepaRG_LIPC: Life Technologies and Expression Analysis (LTEA) Assay for Lipase C (LIPC) using HepaRG (AID 2283514)
Method in brief: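 Differentiated human HepaRG cells in serum-free induction medium were exposed in duplicate for 48 h to eight concentrations (top 100 uM, half-log steps, 0.5% DMSO). LIPC mRNA was quantified by TaqMan qRT-PCR, normalized to ACTB, GAPDH and POLR2A, with bidirectional fitting versus DMSO.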

[3] = read-out: Lipoprotein lipase (LPL), LPL (gene 4023); assay: LTEA_HepaRG_LPL: Life Technologies and Expression Analysis (LTEA) Assay for Lipoprotein lipase (LPL) using HepaRG (AID 2283515)
Method in brief: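 Differentiated human HepaRG cells in serum-free induction medium were exposed in duplicate for 48 h to eight half-log concentrations (top 100 uM) in 0.5% DMSO. LPL mRNA was quantified by TaqMan qRT-PCR, normalized to ACTB, GAPDH and POLR2A.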

[4] = read-out: MicroRNA 122 (MIR122), gene 406906; assay: LTEA_HepaRG_MIR122: Life Technologies and Expression Analysis (LTEA) Assay for MicroRNA 122 (MIR122) using HepaRG (AID 2283516); also: the transcript read is the microRNA miR-122
Method in brief: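 HepaRG plated 48 h, switched to serum-free induction medium, then treated in duplicate for 48 h (100 uM top, half-log steps, 0.5% DMSO vehicle). RNA isolated, qRT-PCR performed, concentration-response fitted both directions relative to DMSO.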

[5] = read-out: matrix metalloproteinase-10 (MMP10), MMP10 (gene 4319); assay: LTEA_HepaRG_MMP10: Life Technologies and Expression Analysis (LTEA) Assay for matrix metalloproteinase-10 (MMP10) using HepaRG (AID 2283517)
Method in brief: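 HepaRG, collagen I, ~100,000 cells/well; serum-free induction medium; 48 h exposure, duplicate, 8-pt half-log to 100 uM, 0.5% DMSO. Readout: TaqMan qRT-PCR, normalized to ACTB/GAPDH/POLR2A; bidirectional fit vs DMSO.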

[6] = read-out: MYC, MYC (gene 4609); assay: LTEA_HepaRG_MYC: Life Technologies and Expression Analysis (LTEA) Assay for MYC using HepaRG (AID 2283518)
Method in brief: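 HepaRG, ~100,000 cells/well, collagen I; 48 h plating; serum-free induction medium; 48 h dosing, duplicate, 100 uM top, half-log, 0.5% DMSO; total RNA → qRT-PCR MYC; gain/loss fit vs DMSO.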

[7] = read-out: matrix metalloproteinase-3 (MMP3), MMP3 (gene 4314); assay: LTEA_HepaRG_MMP3: Life Technologies and Expression Analysis (LTEA) Assay for matrix metalloproteinase-3 (MMP3) using HepaRG (AID 2283519)
Method in brief: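 Differentiated human HepaRG cells, plated 48 h on collagen I, were exposed in duplicate for 48 h in serum-free induction medium to eight half-log concentrations up to 100 uM in 0.5% DMSO. MMP3 mRNA was quantified by TaqMan qRT-PCR, normalised to ACTB, GAPDH and POLR2A.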

[8] = read-out: Paternally Expressed 10 (PEG10), PEG10 (gene 23089); assay: LTEA_HepaRG_PEG10: Life Technologies and Expression Analysis (LTEA) Assay for Paternally Expressed 10 (PEG10) using HepaRG (AID 2283520)
Method in brief: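 HepaRG, 48 h post-plating → serum-free induction medium → 48 h chemical exposure (duplicate, 8-pt, max 100 uM, half-log, 0.5% DMSO) → lysis in RLT → TaqMan qRT-PCR for PEG10, ACTB/GAPDH/POLR2A normalisation.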

[9] = read-out: Nuclear factor NF-kappa-B p105 subunit (Homo sapiens) (UniProt P19838); assay: LTEA_HepaRG_NFKB1: Life Technologies and Expression Analysis (LTEA) Assay for Nuclear Factor Kappa B Subunit 1 (NFKB1) using HepaRG (AID 2283521)
Method in brief: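 HepaRG, 48 h exposure; 8-pt half-log series from 100 uM in 0.5% DMSO; duplicates. Readout: NFKB1 mRNA by qRT-PCR (Fluidigm arrays), housekeeping-normalized. Gain/loss fit vs DMSO baseline.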

[10] = read-out: Protein phosphatase 2A (PPP2R4), PTPA (gene 5524); assay: LTEA_HepaRG_PPP2R4: Life Technologies and Expression Analysis (LTEA) Assay for Protein phosphatase 2A (PPP2R4) using HepaRG (AID 2283522)
Method in brief: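 Readout is PPP2R4 transcript level by microfluidic qRT-PCR after 48 h chemical treatment of human HepaRG liver cells. Concentrations spanned 100 uM downward in half-log steps; gain or loss of signal was fitted relative to DMSO.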

[11] = read-out: solute carrier (SLC22A1), SLC22A1 (gene 6580); assay: LTEA_HepaRG_SLC22A1: Life Technologies and Expression Analysis (LTEA) Assay for solute carrier (SLC22A1) using HepaRG (AID 2283524)
Method in brief: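 Human HepaRG cells were plated 48 h, switched to serum-free induction medium, then exposed in duplicate for 48 h to 8-point half-log series from 100 uM in 0.5% DMSO. SLC22A1 mRNA measured by qRT-PCR, normalized to ACTB/GAPDH/POLR2A, fitted bidirectionally versus DMSO.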

[12] = read-out: Pyruvate Dehydrogenase Kinase 4 (PDK4), PDK4 (gene 5166); assay: LTEA_HepaRG_PDK4: Life Technologies and Expression Analysis (LTEA) Assay for Pyruvate Dehydrogenase Kinase 4 (PDK4) using HepaRG (AID 2283525)
Method in brief: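 Differentiated human HepaRG cells, pre-cultured 48 h, were exposed in duplicate for 48 h in serum-free induction medium to eight half-log concentrations up to 100 uM in 0.5% DMSO. PDK4 mRNA was quantified by qRT-PCR, normalized to ACTB, GAPDH and POLR2A, bidirectional fitting versus DMSO.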

[13] = read-out: NAD(P)H dehydrogenase [quinone] 1 (NQO1), NQO1 (gene 1728); assay: LTEA_HepaRG_NQO1: Life Technologies and Expression Analysis (LTEA) Assay for NAD(P)H dehydrogenase [quinone] 1 (NQO1) using HepaRG (AID 2283526)
Method in brief: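 HepaRG, 48 h post-plating → serum-free induction medium → test chemical 48 h (duplicate, 100 uM top, half-log x8, 0.5% DMSO) → RNA isolation → qRT-PCR, ACTB/GAPDH/POLR2A normalization; bidirectional curve fit vs DMSO baseline.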

[14] = read-out: Nuclear factor erythroid 2-related factor 2 (Homo sapiens) (UniProt Q16236); assay: LTEA_HepaRG_NFE2L2: Life Technologies and Expression Analysis (LTEA) Assay for Nuclear factor erythroid 2-related factor 2 (NFE2L2) Transcription Factor using HepaRG (AID 2283527)
Method in brief: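 Differentiated human HepaRG cells in serum-free induction medium were exposed for 48 h to eight concentrations (top 100 uM, half-log dilutions, 0.5% DMSO), in duplicate. NFE2L2 mRNA was quantified by TaqMan qRT-PCR, normalized to ACTB, GAPDH and POLR2A, with bidirectional fitting versus DMSO.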

[15] = read-out: succinate dehydrogenase complex iron sulfur subunit B (SDHB), SDHB (gene 6390); assay: LTEA_HepaRG_SDHB: Life Technologies and Expression Analysis (LTEA) Assay for succinate dehydrogenase complex iron sulfur subunit B (SDHB) using HepaRG (AID 2283528)
Method in brief: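 Readout is SDHB transcript level by qRT-PCR, normalised to three housekeeping genes and fitted bidirectionally against 0.5% DMSO vehicle. Human HepaRG cells were treated for 48 h at up to 100 uM.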

[16] = read-out: solute carrier (SLCO1B1), SLCO1B1 (gene 10599); assay: LTEA_HepaRG_SLCO1B1: Life Technologies and Expression Analysis (LTEA) Assay for solute carrier (SLCO1B1) using HepaRG (AID 2283530)
Method in brief: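 HepaRG, serum-free induction medium, 48 h dosing, 8-pt half-log from 100 uM, 0.5% DMSO vehicle, duplicates. Readout: SLCO1B1 mRNA, qRT-PCR, ACTB/GAPDH/POLR2A normalization; up or down fit vs DMSO.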

[17] = read-out: sulfotransferase 2A1 (SULT2A1), SULT2A1 (gene 6822); assay: LTEA_HepaRG_SULT2A1: Life Technologies and Expression Analysis (LTEA) Assay for sulfotransferase 2A1 (SULT2A1) using HepaRG (AID 2283531)
Method in brief: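 Transcript levels of SULT2A1, quantified by qRT-PCR and normalized to three housekeeping genes, serve as the readout. Human HepaRG cultures receive test chemicals for 48 h at up to 100 uM in half-log steps, with 0.5% DMSO vehicle.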

[18] = read-out: Transforming Growth Factor (TGFA), TGFA (gene 7039); assay: LTEA_HepaRG_TGFA: Life Technologies and Expression Analysis (LTEA) Assay for Transforming Growth Factor (TGFA) using HepaRG (AID 2283532)
Method in brief: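 Differentiated human HepaRG cells, plated 48 h then switched to serum-free induction medium, were exposed in duplicate for 48 h to 8-point half-log series from 100 uM in 0.5% DMSO. TGFA mRNA measured by qRT-PCR, normalized to ACTB/GAPDH/POLR2A, bidirectional fit versus DMSO.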

[19] = read-out: Signal transducer and activator of transcription 3 (Homo sapiens) (UniProt P40763); assay: LTEA_HepaRG_STAT3: Life Technologies and Expression Analysis (LTEA) Assay for Signal transducer and activator of transcription (STAT3) using HepaRG (AID 2283529)
Method in brief: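 Differentiated human HepaRG cells in serum-free induction medium were exposed in duplicate for 48 h to eight half-log concentrations up to 100 uM in 0.5% DMSO. STAT3 mRNA was quantified by TaqMan qRT-PCR, normalized to ACTB, GAPDH and POLR2A, and fitted bidirectionally against DMSO.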

Measured: AC50

Chain of Nuclear factor erythroid 2-related factor 2 (Homo sapiens) (Q16236 whole entry, looked up): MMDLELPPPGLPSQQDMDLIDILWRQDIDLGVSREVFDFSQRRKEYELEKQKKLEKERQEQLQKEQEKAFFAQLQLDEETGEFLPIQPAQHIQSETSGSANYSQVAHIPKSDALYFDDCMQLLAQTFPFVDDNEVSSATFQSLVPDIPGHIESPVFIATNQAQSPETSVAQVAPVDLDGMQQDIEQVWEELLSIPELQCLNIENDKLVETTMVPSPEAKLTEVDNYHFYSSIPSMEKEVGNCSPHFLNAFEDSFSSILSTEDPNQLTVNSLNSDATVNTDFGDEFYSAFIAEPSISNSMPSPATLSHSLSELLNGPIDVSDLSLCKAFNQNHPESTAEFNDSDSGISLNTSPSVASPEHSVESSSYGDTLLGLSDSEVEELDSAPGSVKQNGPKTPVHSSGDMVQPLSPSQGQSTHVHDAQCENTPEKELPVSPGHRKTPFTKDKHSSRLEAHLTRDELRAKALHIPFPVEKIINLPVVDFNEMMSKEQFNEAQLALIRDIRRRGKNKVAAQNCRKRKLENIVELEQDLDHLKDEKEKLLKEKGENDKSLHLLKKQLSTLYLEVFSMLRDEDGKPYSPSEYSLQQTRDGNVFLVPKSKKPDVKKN
Chain of Nuclear factor NF-kappa-B p105 subunit (Homo sapiens) (P19838 whole entry, looked up): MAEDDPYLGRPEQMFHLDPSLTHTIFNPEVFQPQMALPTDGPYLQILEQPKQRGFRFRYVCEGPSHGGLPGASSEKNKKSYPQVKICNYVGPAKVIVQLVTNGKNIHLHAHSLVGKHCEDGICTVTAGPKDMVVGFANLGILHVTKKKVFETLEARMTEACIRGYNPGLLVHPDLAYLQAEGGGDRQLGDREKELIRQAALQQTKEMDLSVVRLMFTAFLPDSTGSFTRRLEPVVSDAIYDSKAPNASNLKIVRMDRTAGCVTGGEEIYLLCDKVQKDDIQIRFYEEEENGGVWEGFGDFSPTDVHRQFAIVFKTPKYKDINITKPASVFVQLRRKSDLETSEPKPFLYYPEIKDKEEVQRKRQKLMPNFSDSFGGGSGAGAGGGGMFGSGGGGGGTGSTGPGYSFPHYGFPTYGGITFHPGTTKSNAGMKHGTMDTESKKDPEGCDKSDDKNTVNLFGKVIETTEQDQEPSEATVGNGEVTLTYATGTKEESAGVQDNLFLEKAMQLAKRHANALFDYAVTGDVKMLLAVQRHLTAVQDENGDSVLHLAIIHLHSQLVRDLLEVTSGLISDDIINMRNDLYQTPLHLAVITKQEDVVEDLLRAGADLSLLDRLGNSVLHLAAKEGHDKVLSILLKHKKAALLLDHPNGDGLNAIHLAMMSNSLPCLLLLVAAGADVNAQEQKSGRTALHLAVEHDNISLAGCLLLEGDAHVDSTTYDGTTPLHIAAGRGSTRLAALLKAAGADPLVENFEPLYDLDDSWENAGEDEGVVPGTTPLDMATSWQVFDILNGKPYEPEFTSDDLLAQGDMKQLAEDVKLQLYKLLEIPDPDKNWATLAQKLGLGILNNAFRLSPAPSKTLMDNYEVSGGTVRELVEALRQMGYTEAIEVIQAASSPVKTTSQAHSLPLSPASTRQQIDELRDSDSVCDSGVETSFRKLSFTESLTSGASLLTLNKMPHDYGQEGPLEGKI
Chain of Signal transducer and activator of transcription 3 (Homo sapiens) (P40763 whole entry, looked up): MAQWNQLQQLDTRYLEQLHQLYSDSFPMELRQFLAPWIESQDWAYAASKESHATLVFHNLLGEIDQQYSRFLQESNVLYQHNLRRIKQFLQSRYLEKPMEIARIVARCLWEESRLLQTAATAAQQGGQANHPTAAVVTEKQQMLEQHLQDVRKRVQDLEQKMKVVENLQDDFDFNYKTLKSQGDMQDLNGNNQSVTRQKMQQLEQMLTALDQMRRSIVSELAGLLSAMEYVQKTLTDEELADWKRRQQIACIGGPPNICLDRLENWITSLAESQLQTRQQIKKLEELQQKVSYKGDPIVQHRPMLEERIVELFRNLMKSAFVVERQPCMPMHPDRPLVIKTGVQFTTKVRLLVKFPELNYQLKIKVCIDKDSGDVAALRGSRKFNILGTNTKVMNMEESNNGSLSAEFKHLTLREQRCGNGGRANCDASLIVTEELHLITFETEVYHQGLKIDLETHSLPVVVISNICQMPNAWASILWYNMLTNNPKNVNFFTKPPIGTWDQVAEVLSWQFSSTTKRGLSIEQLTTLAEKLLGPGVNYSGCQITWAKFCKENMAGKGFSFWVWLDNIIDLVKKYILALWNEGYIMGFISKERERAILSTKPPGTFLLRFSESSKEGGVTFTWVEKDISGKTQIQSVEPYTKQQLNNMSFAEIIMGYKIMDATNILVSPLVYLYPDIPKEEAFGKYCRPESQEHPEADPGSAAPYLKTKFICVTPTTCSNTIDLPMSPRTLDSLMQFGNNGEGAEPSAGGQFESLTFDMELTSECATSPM

COc1ccc(C(c2ccc(OC)cc2)C(Cl)(Cl)Cl)cc1
inactive: [1] | [5] | [7] | [8] | [9] | [10] | [12] | [13] | [16] | [17] | [18]
active: [2] 85.8 µM | [3] 76.6 µM | [4] 79.4 µM | [6] 49.8 µM | [11] 84.8 µM | [14] 12.7 µM | [15] 33.2 µM

O=C(Nc1ccccc1)Nc1ccnc(Cl)c1
inactive: [1] | [4] | [5] | [6] | [7] | [12]
active: [2] 24 µM | [3] 81.8 µM | [8] 31.8 µM | [9] 39.2 µM | [10] 77.7 µM | [11] 68 µM | [13] 82.6 µM | [14] 82.3 µM | [15] 94 µM | [19] 42.6 µM | [16] 82.1 µM | [17] 81.5 µM | [18] 76.1 µM

O=C(O)COc1nc(Cl)c(Cl)cc1Cl
active: [8] 3.29 µM | [12] 51 µM
inactive: [1] | [2] | [3] | [4] | [5] | [6] | [7] | [9] | [10] | [11] | [13] | [14] | [15] | [16] | [17] | [18]
